Our source for the inhibition values is PubChem BioAssay.

The assay in a line: inhibitors of PAF-induced NFkB signaling in CF airway cells, dose response, cell-based, uHTS hits, panel, cytotoxicity readout (AID 624344). The conditions noted are these: CF bronchial epithelial cells, PAF-induced NFkB reporter inhibition, with PAF, run 1; at 79 µM (top of the series) unless noted.
What is called inhibition is the drop in the measured response relative to a control, in per cent. As to `c1cc(-c2cnc3cccnn23)c2cccnc2c1`, the inhibition was determined as 114%. The figure for `O=C(NC1CCCC(C(F)(F)F)C1)c1ccc([N+](=O)[O-])o1` (stereo not given) is 97.5%; for `CC1C(c2ccccc2)OCCN1C(=S)Nc1ccc(S(=O)(=O)N2CCCCC2)cc1` (stereo not given) it is 100%; for `COc1ccc(COc2cc(-c3cccc(OC)c3)nc3ccc(NC(=O)c4cccnc4)cc23)cc1` it is 98.7%. The figure for `C[C@@H]1CC=C[C@H]2[C@H]1C(=O)N(Cc1ccccc1)[C@H]2c1ccc2ccccc2c1Br` is 110%; for `COc1cc(C2c3cc4c(cc3C3OC(=O)C2C3CO)OCO4)cc(OC)c1OC` (stereo not given) it is 91.1%. Under `CC(C)(CO)CNc1ccn2nccc2n1` stands 114%. As for `c1ccc2c(-c3cncc4ccccc34)cncc2c1`, the inhibition was determined as 110%. In the case of `CCCCCCc1cc2cc(S(=O)(=O)c3ccc(F)cc3)c(=O)oc2cc1O`, the inhibition stood at 103%. The figure for `C=CCn1cnc2c(c1=O)c1nc3ccccc3nc1n2/N=C/c1cc(OC)c(OC)c(OC)c1` is 109%.

In the case of `CC1(C)Cc2c(ccc3ccccc23)C(=O)N1`, the inhibition turned out to be 106%. Under `COc1ccc(S(=O)(=O)N2c3ccc(F)cc3CCC2C)cc1` (stereo not given) stands 98.8%. `C=C1C(=O)[C@]23C[C@H]1CCC2[C@]1(C)C(=O)CC[C@@](C)(C(=O)O)C1C[C@@H]3O` (stereo not given in full): the inhibition is 98.9%. In the case of `O=c1cc(-c2ccccc2Cl)oc2cc(O)cc(O)c12`, the inhibition amounted to 85.2%.

With `COc1ccc(-c2csc(/C(C#N)=C\c3ccc(O)c([N+](=O)[O-])c3)n2)cc1OC`, the inhibition was 97.7%.

Take `CCOc1ccc(C(C(=O)NCC2CCCO2)N(Cc2cccs2)C(=O)c2snc(C(N)=O)c2N)cc1` (stereo not given): the inhibition came to 99.5%.

With `COc1ccc2c(=O)cc(-c3ccncc3)oc2c1OC`, the inhibition amounted to 116%.

Consider `O=c1[nH]c(C2CCN(S(=O)(=O)c3ccc4c(c3)OCCO4)CC2)nc2c1nnn2Cc1c(F)cccc1Cl`, for which the inhibition was 93%. On to `Cc1ccc(CSc2nccc(-c3c(C)nc4ccccn34)n2)cc1`, for which the inhibition amounted to 101%.

As to `Cc1nn(-c2ccccn2)c2c1-c1nc(N)ncc1CC2`, the inhibition is 98.6%.

As for `CCN(CC)CCNC(=O)c1ccc(NC(=O)C2CCN(c3ncnc4sc(C)c(C)c34)CC2)cc1`, the inhibition worked out at 112%. Under `CCc1ccccc1NC(=O)CN(C)C(=O)Cn1ncc(Cl)c(Cl)c1=O` stands 102%; under `Cc1ccsc1CN(C)c1ncnc2ccc(-c3ccoc3)cc12`, 91.6%; under `CCSc1nsc(NC(=O)Nc2cccc(OC)c2)n1`, 102%. As to `CC(C)(C)S(=O)N1Cc2cc(C(=O)NCC(F)(F)F)nc(-c3cccc(-c4cccc(F)c4)c3)c2[C@@H]1CCO` (stereo not given in full), the inhibition was found to be 110%.

As for `Cc1ccc(Nc2nc3nonc3[nH]c2=O)cc1Cl`, the inhibition was 118%.

Regarding `CC(C)Cc1nc2oc3c(NCC4CCCO4)ncnc3c2c2c1CCC2` (stereo not given), the inhibition stood at 101%. Under `COc1ccc2[nH]c3c(c2c1)CCN1C(=O)C(CC(=O)NCCC2=CCCCC2)C[C@H](C(=O)N2CCCCC2)[C@@]31CCc1ccccc1` (stereo not given in full) stands 104%; under `O=S(=O)(c1cccc2cnccc12)N1CCCNCC1`, 116%. Turning to `Cc1cc(C)nc(Sc2ncnc(N)c2[N+](=O)[O-])n1`, the inhibition was determined as 96.2%.

Take `CC(=O)OC1CCC2(C)C(CCC3C4CC=C(C(C)=O)C4(C)OC(=O)CC32)C1` (stereo not given): the inhibition was determined as 99.2%. Under `Clc1ccc(CSc2nnc(-c3ccncc3)o2)cc1` stands 102%; under `O=C(Nc1ccc2c(c1)OCCO2)c1cc(-c2ccccn2)nc2ccc(Br)cc12`, 6.4%.

Regarding `CCOC(=O)c1c(C)[nH]c(C(=O)N/N=C/c2ccc(Br)cc2)c1C`, the inhibition was 89.5%.

`Cc1ccc(CNc2ncnc3ccc(-c4ccoc4C)cc23)o1`: the inhibition turned out to be 103%. Under `O=[N+]([O-])c1ccc(O)c(C2CCCCC2)c1` stands 117%.

As to `Cc1ccc(NC(=O)/C=C/c2ccco2)nc1`, the inhibition amounted to 95.8%. Turning to `O=C1/C(=C/c2cccnc2)CCc2c1[nH]c1ccccc21`, the inhibition is 103%. `Oc1ccc(Cl)cc1Cc1cc(Cl)ccc1O`: the inhibition is 103%. For the compound `CC1(Cc2cccc(F)c2)C(=O)Nc2ccc(-c3cccnc3)cc21` (stereo not given), the inhibition stood at 112%.
